# Only some compounds are listed: those with a hit (about 2.6% of all), similar ones and a draw of the others.
# AI-2 QS modul: Vibrio harveyi AI-2 quorum sensing modulators, primary screen, JMH597 strain, luminescence/OD600 ratio | Vibrio harveyi JMH597 AI-2 luminescence/OD600 ratio, 9 h; stronger effect = lower value; strain lacks LuxN and CqsS sensors; 0 = neutral-control median | activity change, % at 7.5 µM | 300,000 compounds, 0.4% hits; in the data active = activity change below about -75%, passing the limit was not always enough; inconclusive = no clear call, values can overlap the other calls;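 note: luminescence divided by OD600 gain over 9 h not by final OD600 alone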
# ABCB6 inh MLPCN: ABCB6 transporter inhibitors, primary screen, K562-ABCB6 cells, flow cytometry, MLPCN library; K562-ABCB6 porphyrin accumulation, 1 h; stronger effect = lower value; fluorescence ratio to DMSO, % at 10 µM; 360,000 compounds, 0.19% hits; AID 602162, 2011;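 active = fluorescence ratio to DMSO below 75%, the collection mean minus 3 SD; inconclusive = too few cells collected in the well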;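 note: signal is porphyrin accumulated inside mitochondria; 100% equals median channel fluorescence of DMSO control wells; lower ratio means ABCB6 inhibition with less porphyrin fluorescence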
# PABP polyA inh: PABP poly(A) RNA binding inhibitors, primary screen, biochemical, fluorescence polarization, uHTS. Polyadenylate-binding protein 1 (Homo sapiens), P11940. calls only at 35 µM. 290,000 compounds, 1% hits;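 note: calls also rest on retests at 20 µM and on dose response follow-up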
# PHOSPHO1 block: PubChem AID 1565; 290,000 compounds, 1.1% hits; inhibition, % at 13.3 µM; Phosphoethanolamine/phosphocholine phosphatase (Homo sapiens), Q8TCT1; recombinant PHOSPHO1, absorbance phosphatase assay; in the data active = inhibition above about 60%
# Target sequence (Q8TCT1 whole entry, looked up): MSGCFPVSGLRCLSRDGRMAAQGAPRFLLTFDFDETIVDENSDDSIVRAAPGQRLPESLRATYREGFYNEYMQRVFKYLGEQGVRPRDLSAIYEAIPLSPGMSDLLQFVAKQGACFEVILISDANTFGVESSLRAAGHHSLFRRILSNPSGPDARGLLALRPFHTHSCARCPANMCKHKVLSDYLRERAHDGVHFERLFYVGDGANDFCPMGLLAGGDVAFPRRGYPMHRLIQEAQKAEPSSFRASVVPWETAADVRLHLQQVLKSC
# MLLE-PAM2 inh: inhibitors of PABP1 MLLE–PAM2 peptide binding, primary screen, biochemical, fluorescence polarization, FITC-PAM2, GST-MLLE. Polyadenylate-binding protein 1 (Homo sapiens), P11940. inhibition, % at 20 µM. 360,000 compounds, 0.36% hits; in the data active = inhibition above about 35%, passing the limit was not always enough;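 note: plate controls were DMSO wells with GST-MLLE for no effect and wells lacking GST-MLLE protein for full effect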
# eIF4H FP inh: human eIF4H binding inhibitors, primary screen, translation initiation inhibitor project, biochemical, uHTS, fluorescence polarization; 290,000 compounds, 0.94% hits; AID 2012, 2009; inhibition, % at 35 µM; eIF4H fluorescence polarization binding assay;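 note: calls also rest on retests at 20 µM and on dose response follow-up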
# The depositor's hits bear a star; i = inactive; ? = inconclusive; . = no result shown; + = active, no number. Unless noted, the rule behind the calls is not given here.
SMILES,AI-2 QS modul,ABCB6 inh MLPCN,PABP polyA inh,PHOSPHO1 block,MLLE-PAM2 inh,eIF4H FP inh
CCCCC1Cc2[nH][nH]c(=O)c2C(c2ccc(F)cc2)O1 (centres undefined),.,104.0,.,.,.,.
Cn1c(=O)c2ncn(CC(=O)NC3CCCCCC3)c2n(C)c1=O,3.6,92.0,+,83.7*,-112.4,-6.3
OC(c1cccnc1)c1nc(-c2ccc3c(c2)OCO3)cs1 (centres undefined),.,97.0,.,.,-20.5,.
COc1ccc(Cl)cc1C(Nc1cccnc1)c1ccc2cccnc2c1O (centres undefined),-81.9*,97.0,i,-16.0,17.1,2.8
O=C(O)c1cc(-c2ccco2)nc2cc3ccccc3cc12,21.8,102.0,+,17.5,-3.1,100.3*
Oc1cccc(C=Nc2cccc3ccccc23)c1O,17.5,133.0,+,29.0,35.2,64.7*
O=S(=O)(NCCCSc1ccccc1)c1ccccc1F,-65.7,93.0,i,26.5,43.3*,-9.4
O=C1CC(O)(C(F)F)Oc2ccc3ccccc3c21 (centres undefined),18.4,95.0,i,67.4*,5.0,-7.3
O=C1NC[C@@H](CCCCN2C[C@H](Cc3ccc(O)cc3)N(Cc3ccccc3)C(=O)C2=O)N(CCc2ccc(O)cc2)C1=O,.,95.0,.,.,.,.
CCNC(=O)C1(C)CCCN(C(=O)c2cccc(C)c2C)C1 (centres undefined),.,92.0,.,.,-8.3,.
Cc1cc(C)n(-c2nc(NCCCO)c3c4c(sc3n2)CCCC4)n1,40.1,94.0,i,-3.5,-5.6,0.7
Oc1ccccc1N=Cc1c(O)ccc2ccccc12,23.0,109.0,+,29.8,-65.1,85.5
Cc1ccc(CSc2nnc(-c3ccccn3)n2Cc2cccs2)cc1,.,100.0,.,.,-15.1,.
Cc1ccccc1Cn1c(C)c(C(=O)N(C)Cc2ccc(F)cc2)sc1=O,.,98.0,.,.,-6.9,.
COc1cc(Cl)c(CNC[C@H]2O[C@@H](n3cnc4c(=O)[nH]c(N)nc43)[C@H](O)[C@@H]2O)c(Cl)c1O,.,94.0,.,.,3.3,.
O=C1c2cccc3c([N+](=O)[O-])ccc(c23)C(=O)N1O,?,153.0,?,2.0,26.4,?
CC(=O)c1ccc2cccc3c2c1N=CN3C,10.7,192.0,i,20.6,17.4,72.3*
NC(=O)c1sc2nc(-c3cccnc3)ccc2c1N,17.1,104.0,i,13.9,15.3,-10.5
Cc1ccc(OCc2cc(C(=O)NCCc3cccnc3)no2)cc1C,-84.2*,86.0,i,-22.2,-2.7,-3.9
CCOC(=O)C1=C(CSc2nc(C)ccc2C#N)OC(N)=C(C#N)C1c1cccc(OC)c1OC (centres undefined),10.8,103.0,i,76.1*,26.4,16.4
O=c1c2cc(N3CCOCC3)ccc2[nH]c(=S)n1Cc1ccccn1,10.2,98.0,+,0.2,-28.4,37.2*
COCCNC(=O)C1(C)CCCN(Cc2cccc(OC(=O)c3ccccc3)c2)C1 (centres undefined),.,98.0,.,.,9.1,.
CC1(C(=O)Nc2ccc3c(c2)OCCO3)CCC(=O)N1CCOc1ccccc1 (centres undefined),.,96.0,.,.,-5.7,.
Cc1cc(C(=O)CSc2nnc(-c3ccccc3)n2Cc2ccc3c(c2)OCO3)c(C)n1C,13.1,98.0,i,94.8*,-118.3,5.2
COc1cc(/C=C/C(=O)OCC(=O)Nc2ccc(S(N)(=O)=O)cc2)ccc1O,4.0,98.0,+,39.9,-19.2,52.2*
SMILES,AI-2 QS modul,ABCB6 inh MLPCN,PABP polyA inh,PHOSPHO1 block,MLLE-PAM2 inh,eIF4H FP inh
O=C(Nc1cccc(F)c1)c1cc(S(=O)(=O)N2CCC3(CC2)OCCO3)ccc1F,41.0,.,i,-18.8,.,2.4
COc1ccc(CN(C)C[C@@H]2OCCCC[C@H](C)Oc3ccc(NC(=O)Nc4ccc(F)cc4)cc3C(=O)N([C@H](C)CO)C[C@H]2C)cc1,.,97.0,.,.,14.8,.
COc1ccccc1CN(C)C[C@@H]1OCc2cnnn2CCCC(=O)N([C@H](C)CO)C[C@H]1C,.,99.0,.,.,7.5,.
S=C(NNc1cccc(Cl)c1)NC1CCCCC1,1.1,93.0,+,-1.7,-83.3,3.3
Cc1cc(C)c2c(=O)c(C#N)coc2c1,14.2,98.0,i,3.3,38.7*,-8.2
Cc1ccc(CN2C(=O)N/C(=C\c3cccn3-c3cccc(C(=O)O)c3)C2=O)cc1,23.8,99.0,+,-31.5,7.4,90.1
COc1cccc(CNC(=O)c2ccc(S(=O)(=O)N3CCOCC3)cc2)c1,.,99.0,.,.,11.8,.
CCOC(=O)C1=C(C(C)=O)C(c2cccnc2)C(C#N)=C(N)O1 (centres undefined),14.7,103.0,+,44.8,19.8,55.2*
CCOC(=O)C1(C)CCN1C(=O)c1cc(F)cc(F)c1 (centres undefined),.,95.0,.,.,13.6,.
Cc1cc(C)nc(Nc2nc(C(N)CCc3ccccc3)cs2)n1 (centres undefined),.,100.0,.,.,-11.9,.
Cc1ccc(S(=O)(=O)CCSc2cccc(C(=O)O)c2)cc1,21.5,97.0,i,24.7,44.0*,4.8
CCOC(=O)c1cn2ccc(C)cc2n1,17.3,99.0,i,44.9,18.0,-2.1
CN1/C(=N\O)c2cccc3cccc1c23,22.9,109.0,i,2.6,22.3,6.9
COC(=O)c1cc(N2C(=O)C3C(C2=O)C2(C)C=CC3(C)O2)ccc1Cl (centres undefined),-238.3*,.,i,7.0,.,-3.6
O=C1c2ccccc2[C@@H]2Cc3csc[n+]3[C@H]12,.,94.0,.,.,.,.
COc1ccccc1-c1nnc2n1N=C(C)CS2,8.9,102.0,i,73.8*,-32.0,-2.3
CC(C)(C)CC(=O)NC(=S)N1CCCCCC1,22.0,112.0,i,69.4*,13.4,2.5
Cc1ccc(S(=O)(=O)N2C[C@H]3C(=O)C[C@@H](c4ccccc4)N(S(=O)(=O)c4ccccc4)[C@H]3C[C@H]2c2ccccc2)cc1,.,104.0,.,.,4.2,.
N#Cc1cc(C(=O)c2cc(Br)ccc2O)cn(C2CC2)c1=O,15.3,101.0,i,0.9,-27.4,3.5
Cc1ccc(/C=c2\sc3nc(-c4ccco4)nn3c2=O)o1,31.5,109.0,+,18.6,7.7,90.5*
COc1ccc(NC(=O)C2Cc3c(-c4ccc(NC(C)=O)cc4)ccnc3O2)cn1 (centres undefined),.,102.0,.,.,27.5,.

# Assay outcomes from PubChem.
